Bioassay records from PubChem.
MITF TRPM1 HTS: activators of MITF-driven TRPM1 promoter reporter, primary screen, cell-based, SK-MEL-5, luciferase, single point; 0.75% of 300,000 active; AID 588334, 2011; SK-MEL-5 TRPM1-promoter luciferase, 24 h; % of positive control, neutral wells = 0; activation, % at 12.5 µM;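 active = mean activation of at least 80% with every replicate also reaching 80%; inconclusive = mean reaches 80% but some replicate falls short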
Wnt bcat act: Wnt/beta-catenin pathway activators, primary screen, cell-based, plate reader, single point. Wnt/beta-catenin reporter cell assay, activator. activation, % at 9.35 µM. 1.2% of 300,000 active. AID 743398, 2014; in the data active = activation above about 30%, passing the limit was not always enough; inconclusive = no clear call, values can overlap the other calls
Statin myotox sup: suppressors of statin myotoxicity in C2C12 myotubes, primary screen, cell-based, single point, plate reader; C2C12 myotubes + simvastatin, ATP luminescence, 48 h; scaled: DMSO 0, geranylgeraniol control 100; rescue of ATP level, % at 7.49 µM; 0.78% of 330,000 active; AID 602340, 2012;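 active = mean ATP rescue above about 67%, or every replicate alone reaching that limit, limit read from the data, passing the limit was not always enough; inconclusive = no clear call, values can overlap the other calls; inactive = mean under the limit and some replicate under it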;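 note: myotubes were challenged with 10 µM simvastatin during compound exposure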
esBAF inh: Bmi1 luciferase reporter increase in mESCs, primary screen, esBAF inhibitor project, mouse ES cells, Bmi1 luciferase knock-in, single point; 24 h; 100% = twice the neutral-well signal; reporter increase, % at 12.5 µM; 2% of 350,000 active; in the data active = activation above about 40%; inconclusive = no clear call, values can overlap the other calls;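 note: a rise in the Bmi1 reporter signal indicates esBAF inhibition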
A number is an active result; i = inactive; ? = inconclusive; nt = no result shown; ! = a repeat was not active. Rows were chosen to be rich in hits. Some 3% of all compounds tested hit in one or more screens of this group.

SMILES | MITF TRPM1 HTS | Wnt bcat act | Statin myotox sup | esBAF inh
Cc1nc2ccc(S(=O)(=O)NCC(=O)N3CCCC(C)C3)cc2s1 (centres undefined) | i | nt | 106 | i
CCNC(=O)[C@H]1[C@H](CO)[C@H]2Cn3c(ccc(-c4cccnc4)c3=O)[C@@H]1N2Cc1ccccc1 | nt | nt | i | i
Cc1ccc(C2=NOC3(CC(=O)N(c4ccc(C)cc4)C3=O)C2)cc1 (centres undefined) | i | i | nt | nt
Cc1ccc(-c2cc3nc4c(c(=O)n3[nH]2)CCCC4)cc1 | i | i | i | i
S=C(NCCc1ccccc1)Nc1ccc(Nc2ccccc2)cc1 | i | i | i | i
Cn1c(C(=O)NCc2cccs2)cc2oc3ccccc3c21 | i | i | nt | 52
CCCOC(=O)c1ccc(NC(=O)c2cnccn2)cc1 | i | nt | i | 59
COc1cccc(NC(=O)c2ccccc2)c1 | 104 | i | i | i
COCC(=O)N[C@@H]1CC[C@H](CC(=O)NCc2ccc(Cl)cc2)O[C@H]1CO | nt | nt | i | i
C/C(=N\Nc1nncc2ccccc12)c1ccc(C(C)(C)C)cc1 | nt | nt | i | 49
CC(=O)NCCN=C(C)c1sc2ccccc2c1O | i | nt | i | 41.0
COC(=O)c1cccc(OCC(O)Cn2ccnc2)c1 (centres undefined) | i | i | 109 | i
CCCCNc1ccc2c(c1)C1CC2CCN1C(=O)OCc1ccccc1 (centres undefined) | 125.5 | i | i | 100.4
CCCNC(=O)C[C@@H]1CC[C@H]2[C@@H](COC[C@@H](O)CN2C(=O)Nc2c(C)noc2C)O1 | nt | nt | i | i
Clc1ccc(C2=NNC(=NCc3ccccc3)SC2)cc1 | i | i | nt | nt
Cc1cccc(N2CCN(C(=O)CNC(=O)C3CCCCC3)CC2)c1C | i | i | i | ?
O=C1Nc2ccccc2Nc2ncccc21 | i | nt | i | i
O=C(CCCOC(=O)c1ccc(O)cc1)c1ccccc1 | i | i | i | 43
Cn1c(C(=O)NCC2CCCO2)cc2c(=O)[nH]c3ccccc3c21 (centres undefined) | nt | i | i | i
COc1ccc(OC)c(/C=C/C(=O)N2C(=O)c3cccc(N)c3C2=O)c1 | i | i | nt | nt
C[C@H]1CN([C@@H](C)CO)C(=O)c2cc(C#CC3(O)CCCC3)cnc2O[C@@H]1CN(C)C(=O)C1CC1 | nt | nt | i | nt
C[C@H]1CN([C@@H](C)CO)C(=O)CCCn2nncc2CO[C@@H]1CN(C)C(=O)C1CCCCC1 | nt | nt | i | i
CS/C(N)=N/N=C/c1cc(C)ccc1O | ? | 88 | nt | nt
COC(=O)c1cccc(C(=O)Nc2cnc3ccccc3c2)n1 | i | nt | i | 59.4
O=C(Nc1ccc(Cl)c(Cl)c1)N[C@@H]1CC[C@@H](CCn2cc(C3CC3)nn2)O[C@H]1CO | nt | nt | i | i
SMILES | MITF TRPM1 HTS | Wnt bcat act | Statin myotox sup | esBAF inh
C[C@H](CO)N1C[C@H](C)[C@@H](CN(C)S(=O)(=O)c2ccc(Cl)cc2)Oc2c(NC(=O)C3CCCCC3)cccc2C1=O | nt | nt | 143 | i
Cc1cc(Cn2nc(-c3ccccc3)cc2C(=O)NCc2cccs2)on1 | i | i | i | i
C[C@@H]1CN([C@H](C)CO)C(=O)c2cccc(NC(=O)Nc3ccccc3)c2O[C@H]1CN(C)C(=O)Nc1ccc(F)cc1 | nt | nt | i | i
COc1ccc(NC(=O)Nc2ccc3c(c2)C(=O)N([C@@H](C)CO)C[C@H](C)[C@H](CN(C)C(=O)Nc2ccc(OC)cc2)O3)cc1 | nt | nt | i | i
Cc1ccc(S(=O)(=O)N(C)C[C@@H]2Oc3ncc(-c4ccccc4)cc3C(=O)N([C@H](C)CO)C[C@@H]2C)cc1 | nt | nt | i | i
C[C@@H]1CCCCO[C@@H](CN(C)CC2CCCCC2)[C@H](C)CN([C@H](C)CO)C(=O)c2cc(NC(=O)NC3CCCCC3)ccc2O1 | nt | nt | i | i
c1ccc2nc(SCc3cn4ccccc4n3)cnc2c1 | i | 38 | nt | nt
O=C(N/N=C/c1ccncc1)c1ccccc1 | i | nt | i | i
O=C(CCCC(=O)c1ccc(O)cc1)c1ccc(O)cc1 | 98 | 56 | i | i
S=C(NCCc1ccccc1)Nc1ncccn1 | i | i | i | i
c1ccc2c(c1)ncn2CCCOc1ccc2c(c1)CCC2 | nt | 38 | i | i
CN(O)/C=c1/ccc2c(n1)C(=O)C=CC=2 | i | i | 93 | i
CC(C)c1ccc(N(CC(=O)NCCc2ccccc2)C(=O)c2csnn2)cc1 | i | i | 81 | i
CCOc1ccc2nc(NC(=O)CSCC(=O)Nc3cc(C)on3)sc2c1 | 104 | ? | i | i
CCc1c(C)c2ccc(OCC(=O)N(C)C)c(C)c2oc1=O | i | nt | i | i
Nc1ccc(C(=O)OCc2nc3ccccc3[nH]2)cc1 | i | nt | i | 54.6
COc1cccc(C(=O)Nc2ccc3c(c2)OC[C@@H](C)N(CCc2ccccc2)C[C@@H](C)[C@H](OC)CN(C)C3=O)c1 | nt | nt | i | 64.0
CNC(=O)C[C@@H]1CC[C@@H]2[C@H](COc3ccc(NC(=O)c4cc(C)on4)cc3C(=O)N2C)O1 | nt | nt | i | i
COc1ccc(NC(=O)N[C@@H]2CC[C@H](CCNC(=O)Cc3ccncc3)O[C@@H]2CO)cc1 | nt | nt | i | i
C[C@H]1CN([C@@H](C)CO)C(=O)Cc2cc(NS(C)(=O)=O)ccc2O[C@H]1CN(C)C(=O)Nc1ccc(F)cc1 | nt | nt | i | i
Cc1cc(NC(=O)Nc2ccc(Cl)cc2)no1 | i | i | i | 47
COc1cc(NC(=O)c2ccc3snnc3c2)cc(OC)c1 | i | i | i | 47
C/C=C/c1cnc2c(c1)C(=O)N([C@@H](C)CO)C[C@@H](C)[C@H](CN(C)Cc1ccc(F)cc1)O2 | nt | nt | i | i
O=C(OCc1ccccc1)N1CCC2CC1c1cc(-c3ccccc3)ccc12 (centres undefined) | i | i | i | i
c1ccc(-c2ccc3cnccc3n2)cc1 | nt | i | i | 52
SMILES | MITF TRPM1 HTS | Wnt bcat act | Statin myotox sup | esBAF inh
CC(=O)N1CCN(c2ccc(NC(=O)c3ccco3)cc2Cl)CC1 | i | i | i | i
CC1=NN(C(N)=S)C(=O)C1N=Nc1ccc([N+](=O)[O-])cc1 (centres undefined) | i | nt | i | 76
CN1C(=O)C2(Oc3ccccc3C3CC(c4ccccc4)=NN32)c2ccccc21 (centres undefined) | i | nt | ? | 95
O=C(CSc1nnc2ccccn12)N1CCc2ccccc2C1 | i | nt | i | 52
COc1cc(OC)cc(C(=O)Nc2ccc3c(c2)OCCO3)c1 | nt | i | i | 42
O=C(Nc1ccc(Cl)cc1C(F)(F)F)c1ccc(Cl)cc1 | i | ? | i | 49
Cn1cc([N+](=O)[O-])cc1-c1nc2ccccc2n1C | nt | i | i | i
Cc1c(C(=O)NCc2cccnc2)sc2nc(-c3ccccc3)cn12 | nt | i | i | 66
Cn1c(O)c(C=Nc2ccc(Br)cc2)sc1=O | i | 60 | nt | nt
O=C(COc1ccccc1)NCCSc1ccccc1 | nt | i | i | 52
COc1ccc(NC(=O)Nc2ccc3c(c2)CC(=O)N([C@@H](C)CO)C[C@@H](C)[C@H](CN(C)S(=O)(=O)c2cn(C)cn2)O3)cc1 | nt | nt | i | i
Cc1cccc(NC(=O)N2CCN(Cc3ccc(Cl)cc3)CC2)c1 | i | i | i | i
